# Source: PubChem BioAssay AID485313 (National Center for Advancing Translational Sciences (NCATS), 2010)
# Out of some 320,000 compounds screened, about 7,600 (2.4%) were called active. A call without a number means that no potency is given here. Not shown: some 3% with an inconclusive outcome. Calls come from the whole dose curve; as a rule, active = well fitted activation curve with a large enough effect; inconclusive = small, poorly fitted or top-dose-only effect; inactive = no such curve, though single readings can be large or run the other way. The full list was thinned out, with actives kept by preference.
# Test: qHTS Assay for NPC1 Promoter Activators; note: nearly all actives have a fitted effect of over 60% in size
# Details: Huh7 NPC1 promoter luciferase reporter, 24 h; series mostly up to 9.22 µM
# Excerpt: NIH Chemical Genomics Center [NCGC] NIH Molecular Libraries Probe Production centers Network [MLPCN] MLPCN Grant: MH089375-01A1 Assay Submitter (PI): Yiannis A. Ioannou NCGC Assay Overview: Niemann Pick Type C (NPC) is a rare neurodegenerative lipidosis that is characterized by lipid storage in the endosomal/lysosomal system. Treatment modalities for this devastating disease are currently non-existent due to the severe obstacles associated with accessing the central nervous system with proteins or genes. The majority of mutations causing NPC disease are missense mutations that are distributed throughout the length of the NPC1 protein, with the most prevalent being the I1061T allele. Although NPC1 mutant proteins may be functional, they are typically trapped in the ER due to misfolding. […] We have developed and optimized a cell based luciferase reporter assay in 1536 well format for the identification of up-regulators of the mutant NPC1 promoter.
# The NPC1 promoter is cloned in front of the luciferase reporter gene, therefore NPC promoter activation results in luciferase expression. Frozen stock of the NPC1 promoter transfected Huh7 cells were obtained from the laboratory of Dr. Yiannis Ioannou (The Mount Sinai School of Medicine, New York, NY). Cells were propagated and maintained at NCGC in medium containing RPMI-1640 supplemented with 10% FBS, 2mM L-glutamine, and 50ug/ml penicillin/streptomycin. Cells were harvested in and plated for assays in OP-MEM I reduced-serum medium supplemented with 10% FBS. The Amplite luciferase reporter gene assay kit was purchased from ABD Bioquest and prepared/stored according to manufacturers recommendations. qHTS Assay Setup: 1.#Dispensed 5ul of Huh7 cells stably expressing NPC1-luciferase at a density of 1500 cells per well 1536-well plates. 2.#Incubate cells at 37C, 5% CO2, and 95% humidity for 2 hours. 3.#Transferred 23nl per well of compound in DMSO solution. 4.#Incubated at 37C, 5% CO2, and 95% humidity for 24 hours. 5.#Dispensed 3ul per well of Amplite reagent(ABD Bioquest) per well. 6.#Incubate at ambient for 10 minutes. 7.#Read using the luminescence protocol on the ViewLux plate reader (Perkin Elmer).
# Potency is the fitted concentration of half-maximal effect.
SMILES,Potency,activation
CCN(CC)S(=O)(=O)c1ccc(C)c(NC(=O)COc2ccc(Br)cc2Cl)c1,inactive,
O=C(C(=O)N1CCc2ccccc2C1)N1CCc2ccccc2C1,inactive,
O=C(CCNC(=O)c1ccc([N+](=O)[O-])cc1)NC1CCCCC1,inactive,
CC(=O)Oc1cccc(C(=O)Nc2ccccc2NC(=O)c2cccc(OC(C)=O)c2)c1,inactive,
Cc1nc2sc(C(=O)c3ccccc3)c(N)c2c2c1CCCC2,inactive,
Cc1ccc(C(=O)N/C(=C/c2cccs2)C(=O)NCC2CCCO2)cc1 (stereo not drawn),inactive,
COc1ccc(Cl)cc1NC(=O)CN(C)CC(=O)Nc1ccc2c(c1)OCO2,inactive,
CC(C)C(=O)Nc1ccc2oc(=O)ccc2c1,inactive,
COc1ccc(C(=O)Nc2ccc(F)cc2F)cc1,3160 nM (active),
COc1ccc(OC)c(/C=C/C(=O)OCC(=O)Nc2ccc3c(c2)OCCO3)c1,inactive,
Cc1ccn(-c2cccc(-n3ccc(C)n3)n2)n1,3160 nM (active),
O=C(/C=C/c1cnc2ccccc2n1)NC1CCCCCC1,3550 nM (active),
COc1ccc(S(=O)(=O)Nc2ccc3cn[nH]c3c2)cc1[N+](=O)[O-],inactive,
CCN(CC(=O)Nc1ccc(OC)cc1)C(=O)CSCc1ccc(C)cc1,inactive,
S=C(NNC(=S)NC1CC2CCC1C2)NC1CC2C=CC1C2 (stereo not drawn),inactive,
CC(=O)c1ccc2c(c1)OCCOCCOc1ccc(C(C)=O)cc1OCCOCCO2,inactive,
COc1ccc(-c2cc(C(=O)NCCCN3CCOCC3)no2)cc1,inactive,
Cc1cc(C)c(S(=O)(=O)N2CCC(C(=O)OCc3c(C)noc3C)CC2)c(C)c1,inactive,
COc1ccccc1C(=O)Nc1ccc(OCC(=O)N2CCCCC2)cc1,inactive,
Cc1ccc(/C(N)=N/OC(=O)COc2ccc(Cl)c(C)c2)cc1,inactive,
Cc1nn(C)cc1/C=N/NC(=O)c1sc2ccccc2c1Cl,inactive,
Cc1n[nH]c(=O)c2c(NC(=O)CSc3cc(Cl)ccc3Cl)oc(C)c12,inactive,
NC(=O)c1cc2ccccc2o/c1=N/NC(=O)c1cccc(F)c1,inactive,
Cc1ccc2nc(-c3ccc(Br)cc3)cn2c1,398 nM (active),
Cc1ccc2cc3cc(C(=O)N4CCCCCC4)oc3nc2c1,1120 nM (active),
COc1ccc(C(=O)Nc2ccc(N3CCC(C)CC3)cc2)cc1Br,inactive,

SMILES,Potency,activation
CC(C)C(=O)Nc1c(O)c2ccccc2[nH]c1=O,inactive,
COc1cccc(-c2ccc3c(c2)S(=O)(=O)c2cccc(C(=O)O)c2C3=O)c1OC,inactive,
CCc1ccc(C(=O)N2CCN(S(=O)(=O)c3sc(C(=O)O)c(C)c3C(=O)O)CC2)cc1,inactive,
CC(C)N(Cc1nnc(-c2ccccc2Br)o1)C(=O)c1cc(Cl)nc2ccccc12,inactive,
COc1ccccc1C(=O)NCC(=O)OCC(=O)Nc1nnc(-c2ccccc2)o1,inactive,
COc1ccc([C@H]2CC(=O)C=C(/C=C/c3ccccc3)C2)cc1,inactive,
O=C(Nc1ccccc1-c1nc2ccccc2[nH]c1=O)c1cccs1,inactive,
O=C(COC(=O)c1ccccn1)NNC(=O)c1ccc([N+](=O)[O-])cc1,inactive,
CC(=O)c1cc(C#N)c(N2CC(C)OC(C)C2)nc1C (stereo not drawn),inactive,
Cc1ccc2cc(/C=N/Nc3ccc(C(=O)O)cc3)c(Cl)nc2c1,1120 nM (active),
O=C(CNC(=O)c1cccs1)N/N=C/c1cccc(Br)c1,inactive,
CCN(CC)S(=O)(=O)c1ccc(N2CCOCC2)c(NC(=O)C(C)Oc2ccc(F)cc2)c1 (stereo not drawn),inactive,
COc1ccccc1-c1nn(Cc2ccccc2)cc1C(=O)N1CCN(c2ncccn2)CC1,inactive,
CCOC(=O)c1c(C)[nH]c(C(=O)OCC(=O)N2CCCC2=O)c1C,inactive,
Cc1cc(Cl)ccc1OCc1nc(-c2ccncc2)no1,2820 nM (active),
CC(C)n1c(=O)[nH]c2cc(C(=O)Nc3ccccc3)ccc21,inactive,
COC(=O)C1CCN(C(=O)c2cc(=O)[nH]c3ccccc23)CC1,inactive,
COCCN(C(=O)CSCc1ccc(C)cc1)c1c(N)n(CC(C)C)c(=O)[nH]c1=O,inactive,
COc1cccc(NC(=O)CN(C)C(=O)/C=C/c2cn(-c3ccccc3)nc2-c2cccs2)c1,inactive,
O=C(NCCOc1ccccc1)c1ccccc1,631 nM (active),
Cc1ccc(OCc2cc(C(=O)N(C)CCc3ccccc3)no2)cc1C,2820 nM (active),
Cc1cc(C)cc(OCC(=O)Nc2ccc(N3CCOCC3)cc2N2CCOCC2)c1,inactive,
O=C(CSc1ccccc1)Nc1cccc(S(=O)(=O)N2CCOCC2)c1,inactive,
CCC1(C)CC(=O)NC1=O (stereo not drawn),,0.774% [at 46.1 µM] (inactive)
CN(Cc1ccccc1)C(=O)c1ccc(COc2ccccc2)cc1,inactive,
Cc1ccc2[nH]cc(CCCN3C(=O)c4ccccc4C3=O)c2c1,inactive,

SMILES,Potency,activation
O=C(CSc1nc2ncccc2[nH]1)Nc1ccc2c(c1)OCCO2,inactive,
O=S(=O)(c1cccs1)N1CCN(CCOc2ccccc2)CC1,inactive,
COc1ccccc1-c1oc2ccccc2c1C#CCCCCO,inactive,
COCCNC(=O)c1ccc2nc(Cc3ccc(OC)c(OC)c3)oc2c1,inactive,
COc1ccc(-c2[nH]nc(-c3ccccc3)c2-c2nc3ccccc3[nH]2)cc1,inactive,
Cc1ccc(OCCC(=O)Nc2ccc(S(=O)(=O)Nc3nccs3)cc2)cc1,inactive,
CCOc1cc(NC(=O)Nc2ccccc2)c(OCC)cc1NC(=O)CC,inactive,
C=CCC1(CC=C)CCCN1C(=O)c1cc(COc2ccc(-n3cncn3)cc2)on1,inactive,
CC(OC(=O)c1ccccc1NCCO)C(=O)Nc1ccnn1C(C)C (stereo not drawn),inactive,
CN(C(=O)CN1C(=O)/C(=C/c2ccc(Cl)cc2)SC1=S)C1CCS(=O)(=O)C1 (stereo not drawn),inactive,
COc1cccc(COc2ccc(N(C)S(=O)(=O)c3ccccc3)cc2)c1,inactive,
Cc1cc2nc(SCCN3CCOCC3)[nH]c2cc1C,3980 nM (active),
CNS(=O)(=O)c1ccc(NC(=O)Nc2ccc3c(c2)OCO3)cc1,2510 nM (active),
CCc1ccc(NC(=O)N2CCc3ccccc3C2)cc1,2240 nM (active),
CCCC(=O)Nc1nc2ccc(NC(=O)c3c(F)c(F)c(OC)c(F)c3F)cc2s1,inactive,
NC(=O)COC(=O)/C=C/c1ccc2ccccc2n1,inactive,
CCOC(=O)CSc1nnc(-c2ccc([N+](=O)[O-])cc2)o1,inactive,
COc1nc(-c2ccc(Cl)cc2)ccc1-c1noc(-c2cccs2)n1,inactive,
Cc1cc(N=Nc2ccc3ccccc3c2)ccc1O,2240 nM (active),
Cn1nccc1NS(=O)(=O)c1ccc(F)cc1,0.3 nM (active),
COc1cc(C(=O)NCC(c2ccco2)N2CCCC2)ccc1OCc1ccccc1 (stereo not drawn),inactive,
O=C(CSCc1ccc(Cl)cc1)N1CCCCC1,6310 nM (active),
COc1ccccc1CC(=O)Nc1ccc([N+](=O)[O-])cc1OC,inactive,
O=c1ccc(S(=O)(=O)N2CCCC2)cn1Cc1nc(-c2ccccc2)no1,inactive,
COc1cc(OC)c(N2CC(C(=O)Nc3cc(Cl)ccc3N3CCOCC3)CC2=O)cc1Cl (stereo not drawn),inactive,
CCOC(=O)c1ccc(N/C(=N/S(=O)(=O)c2ccccc2)c2ccccc2)cc1,inactive,

SMILES,Potency,activation
O=C(CCCc1ccccc1)NCc1ccccc1,inactive,
Cc1[nH][nH]c(=O)c1N=Nc1ccccc1,inactive,
Cc1ccc(CSc2ccc(S(=O)(=O)N3CCCCC3)cn2)cc1,inactive,
Cc1cc(NC(=O)CSc2nnnn2-c2ccc(F)cc2)no1,inactive,
CN(CC(=O)Nc1ccc(F)c(F)c1F)C(=O)Cn1cnc2c1c(=O)n(C)c(=O)n2C,inactive,
C/C(N)=C(/C#N)C(=O)COC(=O)CNS(=O)(=O)c1ccc(C)cc1,inactive,
O=C(CSc1ncnc2c1nnn2Cc1ccc(F)cc1)NC1CCCC1,inactive,
O=C(Nc1ccc(C(F)(F)F)cc1)c1cccc(-n2cnnn2)c1,inactive,
CCOC(=O)c1cc(-c2ccccc2C)n(Cc2cc(C)no2)n1,inactive,
CN(C)S(=O)(=O)c1cccc(NC(=O)COc2ccc3ccccc3c2)c1,inactive,
O=C(Nc1ccc2sc3ccccc3c(=O)c2c1)c1ccccc1Cl,3160 nM (active),
O=C(N/N=C/c1cccc([N+](=O)[O-])c1)C1CC(=O)N(c2ccc(Br)cc2)C1 (stereo not drawn),inactive,
CN(C)c1ccc(-c2nnc(-c3cccnc3)o2)cc1,1120 nM (active),
O=S(=O)(c1ccc(SCc2ccc(Br)cc2)nc1)N1CCOCC1,inactive,
Cc1cccc(-c2noc(CCC(=O)NC3CCCC3)n2)c1,inactive,
Cc1nnc(C)n1/N=C/c1ccc(C(C)C)cc1,inactive,
COc1ccccc1-n1cnc2cc(C(=O)NCC3CCCO3)ccc21 (stereo not drawn),inactive,
O=C(/C=C\c1ccc2c(c1)OCO2)NC1(C(=O)Nc2ccc3c(c2)OCCO3)CCCCC1,inactive,
CC(=O)Oc1ccc(-c2cccc(C(=O)N3CCCCC3)c2)cc1,inactive,
Cc1ccc(NC(=O)Cc2nc(COC(=O)C(C)NS(=O)(=O)c3ccc(C)cc3)cs2)cc1 (stereo not drawn),inactive,
C=CCNc1cnn(-c2ccc(C)cc2)c(=O)c1Cl,2820 nM (active),
COc1ccccc1S(=O)(=O)NCc1ccc(C(=O)N(C)Cc2ccc(F)cc2)cc1,inactive,
COc1ccc(C(=O)NC2=NCCS2)c(OC)c1,891 nM (active),
CC(C)Nc1ccc(-n2nc3ccccc3[n+]2[O-])cc1,355 nM (active),
COc1ccc(/C(O)=C2/C(=O)C(=O)N(c3nc(C)c(C)s3)C2c2ccco2)cc1 (stereo not drawn),inactive,
